High-throughput results as filed in PubChem BioAssay.
Only some compounds are listed: those with a hit (about 5.7% of all), similar ones and a draw of the others.
DRD3 agonist: qHTS of D3 Dopamine Receptor Agonist: qHTS. D(3) dopamine receptor (Homo sapiens), P35462. D3R DiscoveRx beta-arrestin cells, luminescence, 90 min. max activation, %. 410,000 compounds, 0.58% hits. AID 652048, 2013; in the data active = max activation above about 30%
Target sequence (P35462 whole entry, looked up): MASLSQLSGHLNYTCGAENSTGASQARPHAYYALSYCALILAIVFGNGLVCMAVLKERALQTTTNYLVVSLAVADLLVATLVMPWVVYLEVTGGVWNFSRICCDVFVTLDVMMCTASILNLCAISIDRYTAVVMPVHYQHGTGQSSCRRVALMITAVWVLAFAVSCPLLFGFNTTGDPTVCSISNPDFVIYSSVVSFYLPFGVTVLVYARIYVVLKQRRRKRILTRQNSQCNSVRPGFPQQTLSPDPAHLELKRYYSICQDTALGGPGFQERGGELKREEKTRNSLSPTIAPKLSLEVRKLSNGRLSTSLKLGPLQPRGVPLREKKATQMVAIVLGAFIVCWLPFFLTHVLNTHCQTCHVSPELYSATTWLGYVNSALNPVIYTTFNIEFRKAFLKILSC
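Agonist-mode cell screen: cells plated at 1500/well and incubated overnight at 37 °C, then exposed to library compounds for 90 min at 37 °C. Detection reagent was added for 30–60 min at room temperature, and luminescence was read.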
GLP1R ag: qHTS of GLP-1 Receptor Agonists. HEK293 GLP-1R CRE-luciferase, luminescence, 4-6 h; cells express a hypersensitive GLP-1R form. Potency, µM (titrated, usually from 45.6 µM), usual class: activators. 380,000 compounds, 0.007% hits. AID 624172, 2012
D3 antag: qHTS of D3 Dopamine Receptor Antagonist: qHTS; max response, negative = inhibition, %; D3R cells, DiscoveRx beta-arrestin luminescence, antagonist mode; hits give low values; 360,000 compounds, 2.5% hits; D(3) dopamine receptor (Homo sapiens), P35462; in the data active = max response below about -50%; inconclusive = no clear call, values can overlap the other calls
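Cells expressing the human receptor were seeded at 1500 cells/well, incubated overnight at 37 degrees C in 5% CO2, then exposed to library compounds with dopamine controls for 90 minutes at 37 degrees C before luminescent detection.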
GLP1R inv ag: qHTS of GLP-1 Receptor Inverse Agonists (Inhibition Mode). HEK293 GLP-1R CRE-luciferase, luminescence, 24 h; GLP-1R form is constitutively active. Potency, µM (doses to about 38.3 µM), usual class: inhibitors. 410,000 compounds, 1.6% hits; note: nearly all actives have a fitted effect of over 55% in size
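Using stably transfected HEK293 (constitutively active GLP-1R, cAMP-luciferase reporter), compounds were incubated 24 hr and luciferase measured by luminescence.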
ClpP mod: qHTS Assay for Activators of ClpP. purified B. subtilis ClpP, FRET peptide cleavage, 20 min. 340,000 compounds, 1.9% hits. AID 651965, 2013. Potency, µM (highest dose often 57.5 µM); active = well fitted falling curve with a large enough effect; inconclusive = small, poorly fitted or top-dose-only effect; inactive = no such curve, though single readings can be large or run the other way; note: the source files actives as falling curves though it sought activators and does not explain the sign; nearly all actives have a fitted effect of over 65% in size
Target sequence (P80244 whole entry, looked up): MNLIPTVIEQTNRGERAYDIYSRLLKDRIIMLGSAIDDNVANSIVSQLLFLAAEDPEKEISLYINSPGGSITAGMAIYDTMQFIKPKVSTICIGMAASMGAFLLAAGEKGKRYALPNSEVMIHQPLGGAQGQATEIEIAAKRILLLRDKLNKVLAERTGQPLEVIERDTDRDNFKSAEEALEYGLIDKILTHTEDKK
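ClpP 10 microg/mL final, pH 8 Tris/KCl buffer with BSA, glycerol, Tween-20; compound pinned in; FRET-FV substrate; RT 20 min; Ex320/Em430; ΔFRET vs ADEP 5.8 microM, DMSO, no enzyme.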
HEK293 tox: qHTS of GLP-1 Receptor Inverse Agonists: Cytotox Screen. HEK293 cAMP-luciferase reporter cells, luminescence, 24 h. Potency, µM (top dose mostly 38.3 µM), most hits filed as inhibitors. 410,000 compounds, 0.13% hits. AID 624418, 2012;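 note: loss of luciferase light is scored as toxicity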
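To flag toxic compounds, the library was rerun on cells for 24 hr at 37 deg C and 5% CO2. Viability-linked luminescence was captured 12 min after adding luciferase detection reagent.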
Each line names hits and unclear results; the compound was inactive in the other large screens. Unless noted, calls come from the whole dose curve; as a rule, active = well fitted curve in the direction sought with a large enough effect; inconclusive = small, poorly fitted or top-dose-only effect, or another doubt; inactive = no such curve, though single readings can be large; an effect the other way counts as inactive or inconclusive.

Cc1cccnc1C(NC(=O)C1CCN(CCCOc2ccccc2)CC1)c1ccc(F)cc1 (configuration not stated)	D3 antag -105
COc1cccc(C(=O)O/N=C(\N)c2ccncc2)c1OC	none
CN(C)CCCN(C(=O)CCOc1ccccc1)c1nc2ccc(F)cc2s1	D3 antag -91.5, GLP1R inv ag inconclusive, HEK293 tox 10µM
CCOC(=O)C1CCN(Cc2cnc(Oc3ccc(Cl)cc3C)s2)CC1	D3 antag -58.3
CSc1nc2nccc(-c3ccc(-c4ccccc4)cc3)n2n1	ClpP mod 28µM
CNCc1ccccc1OCC(=O)Nc1ccccc1	D3 antag -52
Cc1ccc(Nc2nc(-c3ccc(S(=O)(=O)N4CCOCC4)cc3)cs2)cc1Cl	ClpP mod 15.8µM
COc1ccc2oc(C(=O)OCC(=O)Nc3ccc(NC(C)=O)cc3)c(C)c2c1	ClpP mod 25µM
Cc1ccccc1-c1nc(S(=O)(=O)c2ccccc2)c(NCCCN2CCOCC2)o1	D3 antag -65, GLP1R inv ag inconclusive
Cc1ccc(C(=O)NNC(=O)Cn2ccc(C(F)(F)F)n2)o1	ClpP mod 25.1µM
C=CCc1ccc(OCC(O)CN2CCc3ccccc3C2)c(OC)c1 (configuration not stated)	D3 antag -100.5, GLP1R inv ag inconclusive (no result: ClpP mod)
Cc1ccc(NC(=O)Cc2ccc(-c3ccccc3)cc2)nc1	GLP1R inv ag 10µM
O=C(COC(=O)Cc1ccc(Br)cc1)NCC1CCCO1 (configuration not stated)	none
CCn1c2ccccc2c2cc(N)ccc21	D3 antag inconclusive, GLP1R inv ag inconclusive, ClpP mod inconclusive
CC(CCc1ccccc1)NCc1ccncc1 (configuration not stated)	DRD3 agonist 78
CCCN(CCC)CCNC(=O)CCC(=O)Nc1ccc2nc(N3CCOCC3)cc(C)c2c1	D3 antag -65.8
COC(=O)N/N=C/c1cc([N+](=O)[O-])cc(Br)c1O	D3 antag -97.9, HEK293 tox inconclusive
Cc1ccc2nc(-c3ccc(Cl)cc3)cc(C(=O)OCC(=O)c3ccccc3)c2c1	none (no result: GLP1R ag, D3 antag)
Cc1ccc(C(=O)c2cc([N+](=O)[O-])ccc2N2CC(C)OC(C)C2)cc1 (configuration not stated)	D3 antag inconclusive, GLP1R inv ag inconclusive, HEK293 tox inconclusive
O=C(Cn1c(=O)c2cccn2c2cccnc21)NCCCN1CCN(c2ccc(F)cc2)CC1	D3 antag -118.4, HEK293 tox inconclusive
Cc1ccc(N=C2SC(C(=O)Nc3ccc(OC(F)(F)F)cc3)C(N)=C2C(=O)Nc2c(C)cc(C)cc2C)cc1 (configuration not stated)	GLP1R inv ag 2.82µM, ClpP mod inconclusive, HEK293 tox inconclusive
O=[N+]([O-])c1cccc(Cl)c1NCCNS(=O)(=O)c1ccc(Cl)cc1	none
CCCN(CCC)c1cc(C)nc2nc(-c3ccc(C(C)(C)C)cc3)nn12	none (no result: GLP1R ag, D3 antag)
O=C(Nc1ccccc1Oc1ccccc1)[C@@H]1O[C@H](CO)[C@H](O)[C@H](O)[C@H]1O	D3 antag -162
CC(=O)N1CCc2cc(S(=O)(=O)CCC(=O)N3CCN(c4ccccn4)CC3)ccc21	ClpP mod inconclusive
Nc1nc(N)nc(-c2ccc(Oc3ccccc3)cc2)n1	none
CCN(C(=O)COC(=O)c1ccc2c(c1)OCO2)c1ccc(F)cc1	GLP1R inv ag inconclusive, ClpP mod 28µM
Cc1ccc(S(=O)(=O)NC2CCCc3ccccc32)cc1C (configuration not stated)	GLP1R inv ag 5µM
Cc1cc(C)c2c(-n3cccc3)c(C(=O)NCCCN3CCCCC3)sc2n1	none (no result: GLP1R ag, D3 antag)
COc1ccc([C@H]2C[C@H](O)[C@@H](n3cc(C4CC4)nn3)CN2CC2CCCCC2)cc1	GLP1R inv ag inconclusive
Cc1nn(Cc2cccc(C(=O)NC3CCCCC3)c2)c(C)c1Cl	D3 antag -51, GLP1R inv ag 10µM
C#CCOCCOCCOCCNc1nc(N2CCN(C(=O)CCCCCCCCCCNC(=O)[C@H]([C@@H](C)CC)n3cc(CCCCN=C(N)N)nn3)CC2)nc(N2CCN(C(=O)CCCCCCCCCCNC(=O)[C@H](CCCCN)n3cc(C)nn3)CC2)n1	D3 antag inconclusive, GLP1R inv ag inconclusive, HEK293 tox inconclusive
COCCN(CCOC)C(=O)c1cc2sc3ccccc3c2s1	GLP1R ag inconclusive
Cc1cccc(CN2CCN(C(c3ccccc3)c3ccc(Cl)cc3)CC2)c1 (configuration not stated)	D3 antag -107, GLP1R inv ag inconclusive
NC(=O)COC(=O)c1ccccc1OCC(=O)Nc1ccc(Br)cc1	none (no result: DRD3 agonist, GLP1R ag, D3 antag, GLP1R inv ag, HEK293 tox)
O=C(Nc1cccnc1)c1sc(Nc2ccccc2F)nc1-c1ccccc1	ClpP mod 18µM
Cc1ccc(CCNC(=O)c2ccc(NC(=O)N3CCSc4ccccc43)cc2)cc1	none (no result: GLP1R ag, D3 antag)
Cc1oc2ccc(O)c(CN3CCN(C)CC3)c2c1C(=O)Nc1cccc(C(F)(F)F)c1	none (no result: GLP1R ag, D3 antag)
CCOC(=O)C1CCN(C(=O)CSCc2nc(-c3ccc(OCC)cc3)oc2C)CC1	GLP1R inv ag inconclusive, ClpP mod 28.2µM
COc1ccc(NC(=O)c2oc3ccccc3c2NC(=O)C2CCCCC2)c(OC)c1	none (no result: D3 antag)
O=C(CN1C(=O)C(=O)N(CCC2=CCCCC2)C1=O)c1c[nH]c2ccccc12	D3 antag -52, GLP1R inv ag inconclusive, ClpP mod 11µM, HEK293 tox inconclusive
C=CCn1c(N)c(C(=O)NCC2CCCO2)c2nc3ccccc3nc21 (configuration not stated)	ClpP mod 8.9µM
Cc1ccc(CN2C(=O)CSCC2(C)C(=O)NC(C)C)cc1 (configuration not stated)	none (no result: GLP1R ag)
Cn1c(=O)c2c(ncn2CC(=O)OCC(=O)NNC(=O)c2ccc(Cl)cc2)n(C)c1=O	D3 antag -124
Cc1ccc(C(=O)N2CCN(Cc3cc(=O)n4nc(-c5ccccc5)sc4n3)CC2)cc1	none (no result: GLP1R ag, D3 antag)
CCOc1cc(CNC(=O)C2COc3ccccc3C2)cc(OCC)c1OCC (configuration not stated)	none (no result: GLP1R ag, D3 antag)
Cc1ccc(C)c(N2CCN(C(=O)COc3cc(=O)n(C)c4ccccc34)CC2)c1	none
Cc1cccc(N2C(N)=C(C#N)C(C#N)(C#N)C2c2ccccc2)c1 (configuration not stated)	GLP1R inv ag inconclusive, ClpP mod 14µM
CCN1C(=O)[C@H]2[C@@H](c3ccc(-c4cc(C(C)=O)cs4)cc3)N[C@@](Cc3ccccc3)(C(=O)OC)[C@H]2C1=O	DRD3 agonist 37, ClpP mod inconclusive
COC(=O)[C@]12CCCCC=C1N(Cc1ccc3c(c1)OCO3)C(=O)[C@H](CC(=O)NCC1CCCCC1)C2	GLP1R inv ag inconclusive (no result: GLP1R ag)
COc1cc(-c2nc(-c3ccccc3)c(-c3cccs3)[nH]2)cc(OC)c1OC	GLP1R inv ag inconclusive, ClpP mod 32µM
COCCCn1c(=S)[nH]c2ccc(N3CCOCC3)cc2c1=O	none
